According to PubChem BioAssay (NCATS):
Values joined by “and” are separate entries in the source; they are usually repeats but may differ in a detail not shown here. Equal values may be shown once. Results filed as inconclusive are left out. Active and inactive are the calls of the source. Unless noted, the call rests on the fitted dose curve.

Tests used:
[1] = qHTS assay for small molecule agonists of the antioxidant response element (ARE) signaling pathway (AID 651741; active means well fitted activation curve with a large enough effect in the signal ratio; the % refers to the signal ratio; further: potency means the concentration at half of the fitted maximal effect; on activation: % of control where 0% means no effect); settings: HepG2 ARE-bla reporter, beta-lactamase FRET ratio, 16 h; series mostly up to 96 µM
Summary of the method: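 Reporter: beta-lactamase under ARE, stably in HepG2. Exposure: 16 h, 37 C, compounds delivered in DMSO by pin tool after 5 h cell preincubation. Readout: FRET substrate fluorescence after 2 h at RT.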

[2] = qHTS assay for small molecule activators of the p53 signaling pathway (AID 651743; active means well fitted activation curve with a large enough effect in the signal ratio, not every such curve was filed as active; the % refers to the signal ratio; further: potency means the concentration at half of the fitted maximal effect; on activation: % of control where 0% means no effect); settings: HCT-116 p53RE-bla, beta-lactamase FRET ratio, 16 h; activation: active compounds read high
Summary of the method: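 Agonist-mode quantitative HTS in HCT-116 cells carrying a p53-response-element beta-lactamase reporter; 16 h compound treatment at 37 C, then FRET substrate loading for 2 h at room temperature and fluorescence read.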

[3] = qHTS assay for small molecule disruptors of the mitochondrial membrane potential - 1 hr assay (AID 651754); settings: series mostly up to 92.2 µM; further: potency means the concentration at half of the fitted maximal effect; nearly all actives have a fitted effect of over 35% in size
Summary of the method: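 Mitochondrial potential in living HepG2 cells after 1 hr compound treatment at 37C was read with Mito-MPS dye added for a further 30 min. Red aggregate and green monomer fluorescence were measured; loss of potential leaves dye as cytoplasmic monomers.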

[4] = target: Tumor necrosis factor (Homo sapiens) (UniProt P01375); test: qHTS assay to identify small molecules that stimulate Tumor Necrosis Factor-alpha (TNF-alpha) secretion (AID 651757; active means well fitted curve in the direction sought with a large enough effect in the signal ratio; the % refers to the signal ratio; further: 0% is about no effect); settings: Human cells, HTRF 665/615 ratio; series mostly up to 92.2 µM
Chain of Tumor necrosis factor (Homo sapiens) (P01375 whole entry, looked up): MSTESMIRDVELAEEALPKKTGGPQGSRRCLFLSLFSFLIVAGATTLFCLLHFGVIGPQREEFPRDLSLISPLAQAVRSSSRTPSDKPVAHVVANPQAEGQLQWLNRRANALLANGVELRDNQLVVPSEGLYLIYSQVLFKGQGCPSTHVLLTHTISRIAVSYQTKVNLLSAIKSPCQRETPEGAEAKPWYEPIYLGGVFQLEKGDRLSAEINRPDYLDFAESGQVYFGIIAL
Summary of the method: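 Secreted TNF-alpha quantified by TR-FRET sandwich of two labeled anti-TNF-alpha antibodies, incubated 3 hr at room temperature. Preceded by 17 hr, 37 C compound treatment of THP-1 cells at 3000 cells/well.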

[5] = qHTS assay for small molecule activators of the nuclear factor-kappa B (NF-kB) signaling pathway (AID 651749; active means well fitted activation curve with a large enough effect in the signal ratio; the % refers to the signal ratio; further: % of control where 0% means no effect); settings: NF-kB-bla ME-180 cells, beta-lactamase FRET ratio, 16 h; active compounds read high
Summary of the method: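 Human ME-180 cervical cells with an NF-kB-bla construct; compounds added via 23 nL pin transfer, DMSO as vehicle; incubation 16 hr. Reporter activity measured by FRET disruption.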

[6] = qHTS assay for small molecule disruptors of the mitochondrial membrane potential - 5 hr assay (AID 651755); settings: JC-1-type ratio dye; series mostly up to 92.2 µM; further: nearly all actives have a fitted effect of over 40% in size; further: potency means the concentration at half of the fitted maximal effect
Summary of the method: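 Seed HepG2 overnight, add compound, incubate 5 hr at 37C and 5% CO2, stain 30 min with Mito-MPS, then measure monomer (490/535 nm) and aggregate (540/590 nm) fluorescence.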

**Q.** For `N=C1N=C(N)c2cc3ccccc3cc21`, which Potency [1] is on record?
**A.** 16.8 µM (active)

**Q.** What about the Potency [2] of the same compound?
**A.** 35.5 µM (active)

**Q.** What about the Potency [3] of the same compound?
**A.** 6.68 µM (active)

**Q.** And the outcome [4]?
**A.** inactive

**Q.** What does the source list for `CC1(C)S[C@@H]2[C@H](NC(=O)[C@H](N)c3ccccc3)C(=O)N2[C@H]1C(=O)O`?
**A.** activation [2]: 1.65% (inactive); outcome [4]: inactive

**Q.** What does the source list for `Nc1ccc(O)c(C(=O)O)c1`?
**A.** Potency [1]: inactive; activation [2]: 0.238% (inactive) and -1.06% (inactive); activation [5]: -0.163% (inactive) and 0.962% (inactive)

**Q.** Which Potency [1] does the source give for `COc1cc(/C=C/C(=O)CC(=O)/C=C/c2ccc(O)c(OC)c2)ccc1O` here?
**A.** 25.9 µM (active)

**Q.** And the Potency [2]?
**A.** 31.6 µM (active)

**Q.** What about the Potency [3] of the same compound?
**A.** 3.76 µM (active)

**Q.** And the Potency [6]?
**A.** 5.96 µM (active)

**Q.** Which results are given for `CN(C)CCC(c1ccc(Cl)cc1)c1ccccn1` (configuration not stated)?
**A.** activation [2]: -2.38% (inactive); activation [5]: -0.341% (inactive); Potency [6]: inactive; outcome [4]: inactive
